# In PubChem BioAssay (NCATS):
# Values joined by “and” are separate entries in the source; they are usually repeats but may differ in a detail not shown here. Equal entries are not always repeated. Results filed as inconclusive are left out. Some compounds were tested as several samples or in several runs, with calls that do not always agree. Active and inactive are the calls of the source. Unless noted, the call rests on the fitted dose curve; in most records, active means well fitted curve in either direction with a large enough effect (not every such curve was filed as active); inconclusive means small, poorly fitted or top-dose-only effect, or another doubt; inactive means flat fitted curve, though single readings scatter. Residues, ends and D or L forms follow the SMILES beside them. *: point of attachment. Cbz = O=C(OCc1ccccc1)*
# Assays:
# [1] = AP1 Signaling Pathway (AID 357); details: ME-180 (cervical carcinoma) AP-1-bla reporter, EGF-induced, beta-lactamase ratio, 5 h; at 38 µM (top of the series) unless noted;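 further: ME-180 reporter cells stimulated with EGF at its EC50 level; on the % scale 0 is the no-effect control and ±100 the full control effect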
# Method in brief: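 Beta-lactamase reporter under AP-1 response element, ME-180 background. Stimulus: EC50 EGF. Compound exposure 5 h, 37 °C. Detection: CCF4, 2.5 h RT, 460/530 nm. Values: AC50 from titration.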
# [2] = biological target: Cytochrome P450 1A2 (Homo sapiens) (UniProt P05177); experiment: p450-cyp1a2 (AID 410; calls by dose curve; further: potency means the concentration at half of the fitted maximal effect;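 on activity change, negative = inhibition: -100% = full effect of reference inhibitor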)
# Method in brief: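 Read-out is luminescence from luciferin produced by CYP1A2 demethylation of Luciferin-ME (100uM, at Km). Detection reagent stopped the 60 min NADPH-dependent reaction; signals were normalized to 57 uM furafylline.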
# [3] = NFAT Signaling Pathway (AID 444); details: Jurkat NFAT-bla M1, carbachol, beta-lactamase ratio, 5 h; at 38 µM (top of the series) unless noted;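 further: carbachol stimulus at about its EC50 of 1 µM final; on the % scale 0 is the no-effect control and ±100 the full control effect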
# Method in brief: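 Jurkat cells carrying an NFAT-driven β-lactamase reporter and co-transfected muscarinic M1 receptor were treated with compound plus carbachol (1 uM final, an EC50 level) for 5 h at 37 °C. CCF4 loading followed for 1 h at RT; 460/530 nm ratio gave %activity.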
# Sequence of Cytochrome P450 1A2 (Homo sapiens) (P05177 whole entry, looked up): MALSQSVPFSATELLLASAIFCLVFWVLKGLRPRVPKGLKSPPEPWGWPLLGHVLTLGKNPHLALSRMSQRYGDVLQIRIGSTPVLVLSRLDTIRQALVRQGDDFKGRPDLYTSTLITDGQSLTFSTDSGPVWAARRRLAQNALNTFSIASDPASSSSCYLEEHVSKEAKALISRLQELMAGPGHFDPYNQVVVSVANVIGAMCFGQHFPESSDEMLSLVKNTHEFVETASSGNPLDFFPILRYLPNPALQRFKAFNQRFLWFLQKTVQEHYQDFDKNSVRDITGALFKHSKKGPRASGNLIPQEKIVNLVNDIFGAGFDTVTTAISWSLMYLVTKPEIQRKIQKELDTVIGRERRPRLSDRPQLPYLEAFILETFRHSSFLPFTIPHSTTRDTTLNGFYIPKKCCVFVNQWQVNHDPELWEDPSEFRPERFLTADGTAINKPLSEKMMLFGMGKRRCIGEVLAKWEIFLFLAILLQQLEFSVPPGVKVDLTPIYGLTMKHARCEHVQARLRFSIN
SMILES,"activity change, negative = inhibition [1]",Potency [2],"activity change, negative = inhibition [3]"
O=C(O)C1=CC(=C(c2ccc(O)c(C(=O)O)c2)c2ccc(O)c(C(=O)O)c2)C=CC1=O,-18.9% (inactive),10 µM (active),1.98% (inactive)
c1ccc2nc(C3=NCCN3)ccc2c1,-2.57% (inactive),5.01 µM (active) and 794 nM (active),-13% (inactive)
OC1(c2ccc(Cl)cc2)CCN(Cc2c[nH]c3ccccc23)CC1,6.53% (inactive),15.8 µM (active) and 31.6 µM (active),8.51% (inactive)
CCCCCCCCCCCCCCC[C@H](O)[C@H](N)CO,5.73% (inactive),inactive,0.212% (inactive)
COc1ccccc1N1CCN(CCCCN2C(=O)c3ccccc3C2=O)CC1,-12.6% (inactive),inactive,-20.4% (inactive)
O=S(=O)(c1cccc2c(Cl)cccc12)N1CCCNCC1,-0.881% (inactive),15.8 µM (active),3.5% (inactive)
NS(=O)(=O)c1cccc2c1c([N+](=O)[O-])cc1nc(O)c(O)nc12,7.91% (inactive),25.1 µM (active) and inactive,5.62% (inactive)
NOCC(=O)O,12.3% (inactive),inactive,-5.75% (inactive)
O=c1[nH]c2ccccc2c2ccccc12,-9.69% (inactive),0.251 µM (active),8.86% (inactive)
C[C@H](NC(=O)/C(C#N)=C/c1ccc(O)c(O)c1)c1ccccc1,-18.9% (inactive) and -19.7% (inactive),31.6 µM (active) and 15.8 µM (active),-20.6% (inactive) and -13.5% (inactive)
CN[C@H](CC(=O)O)C(=O)O,-0.55% (inactive),inactive,0.454% (inactive)
O=c1[nH]c(=O)c2nc3ccccc3nc2[nH]1,-6.22% (inactive),12.6 µM (active),0.27% (inactive)
Cn1c(=O)c2[nH]c(C3CCCC3)nc2n(C)c1=O,0.66% (inactive),12.6 µM (active),3.19% (inactive)
CC[N+](CC)(CC)CC(=O)Nc1c(C)cccc1C,6.05% (inactive),inactive and 31.6 µM (active),-27.1% (inactive)
Oc1ccc(Cn2cc[nH]c2=S)cc1,-3.65% (inactive),6.31 µM (active),3.63% (inactive)
CCCCCCC/C=C\CCCCCCCCC(=O)O,12.5% (inactive),31.6 µM (active),-3.56% (inactive)
COc1ccccc1N1CCN(CCCCNC(=O)c2ccc3ccccc3c2)CC1,1.71% (inactive),20 µM (active) and inactive,-13.3% (inactive)
CC(=O)N[C@@H](Cc1c[nH]c2ccccc12)C(=O)OCc1cc(C(F)(F)F)cc(C(F)(F)F)c1,10.1% (inactive),31.6 µM (active),19.5% (inactive)
NC(N)=NC(N)=Nc1ccccc1,-6.28% (inactive),inactive and 31.6 µM (active),7.27% (inactive)

SMILES,"activity change, negative = inhibition [1]",Potency [2],"activity change, negative = inhibition [3]"
N[C@H](C(=O)O)c1cc(O)cc(O)c1,7.53% (inactive),inactive and 31.6 µM (active),-1.35% (inactive)
CC(C)[C@H](NC(=O)OCc1ccccc1)C(=O)N[C@H](C=O)Cc1ccccc1 (Cbz-Val-Phe-aldehyde),-8.71% (inactive),inactive,-9.23% (inactive)
C[C@](Cc1ccc(O)c(O)c1)(NN)C(=O)O,-13.3% (inactive),31.6 µM (active),8.6% (inactive)
O=C(O)/C=C/c1ccc(O)c(O)c1,5.87% [at 17.2 µM] (inactive),–,-10.8% [at 17.2 µM] (inactive)
N#Cc1cc2nc(O)c(O)nc2cc1[N+](=O)[O-],-1.83% (inactive),inactive and 39.8 µM (active),10.2% (inactive)
CSC(=N)N,-0.186% (inactive),inactive,4.79% (inactive)
NC(=Nc1ccccc1)NC(=O)c1nc(Cl)c(N)nc1N,-5.68% (inactive),12.6 µM (active),21.6% (inactive)
CCn1c(=O)[nH]c2cc(Cl)c(Cl)cc21,0.191% (inactive),1.26 µM (active) and 251 nM (active),-27.1% (inactive)
NC(=O)CNCCC(c1ccccc1)c1ccccc1,-7.75% (inactive),inactive,1.39% (inactive)
C=CC[C@H](N)C(=O)O,12.7% (inactive),inactive,2.66% (inactive)
Cn1cc(C(=O)OCC2CCN(CCNS(C)(=O)=O)CC2)c2ccccc21,-4.52% (inactive),12.6 µM (active) and 15.8 µM (active),-2.1% (inactive)
O=c1[nH]c2cc(Cl)ccc2c(O)c1-c1ccc(Oc2ccccc2)cc1,3.01% (inactive),10 µM (active),-0.707% (inactive)
O=C(O)Cc1ccc(O)c(O)c1,-7.22% (inactive),inactive,12.7% (inactive)
CCN1C(=O)C=CC1=O,-2.69% (inactive),inactive,4.62% (inactive)
Cc1cccc(C(=O)NCN2CCN(c3ccccc3C#N)CC2)c1,-12.1% (inactive),15.8 µM (active) and 20 µM (active),-27.4% (inactive)
Cc1nc(N=Nc2ccc(C(=O)O)cc2)c(COP(=O)(O)O)c(C=O)c1O,-5.94% (inactive),inactive,7.15% (inactive)
[Li+],3.61% (inactive),inactive,1.3% (inactive)
CNC(=O)c1cc2c(cn1)[nH]c1ccccc12,0.843% (inactive),794 nM (active) and 50.1 nM (active),-1.62% (inactive)
N[C@@H](Cc1ccc(O)c(I)c1)C(=O)O,9.71% [at 17.2 µM] (inactive),–,-2.26% [at 17.2 µM] (inactive)

SMILES,"activity change, negative = inhibition [1]",Potency [2],"activity change, negative = inhibition [3]"
NCCS(=O)O,7.28% (inactive),inactive,3.37% (inactive)
Nn1nnc2ccccc21,1.19% (inactive),12.6 µM (active),4.59% (inactive)
S=C(S)N1CCCC1,12.8% (inactive),31.6 µM (active) and 12.6 µM (active),-9.46% (inactive)
N#C/C(=C\c1ccc(O)c(O)c1)C(=O)NCCCNC(=O)/C(C#N)=C/c1ccc(O)c(O)c1,-12.1% (inactive),inactive,7.05% (inactive)
CCN(CC)CCCCCCCCOC(=O)c1cc(OC)c(OC)c(OC)c1,20.2% (inactive),inactive,-83.6% (active)
Cn1ccnc1,-6.19% (inactive),inactive,-1.47% (inactive)
CC(=O)NCCc1c[nH]c2ccc(O)cc12,-2.23% (inactive),15.8 µM (active),7.32% (inactive)
O=c1[nH]ccc2c(O)cccc12,-7.94% (inactive),15.8 µM (active),-6.89% (inactive)
C[C@H](O)C(=O)C1=Nc2c(nc(N)[nH]c2=O)NC1,12.2% (inactive),inactive,-2.7% (inactive)
O=C(O)c1ccccc1Nc1ccccc1,4.51% (inactive),15.8 µM (active),6% (inactive)
O=c1onc2cnc3ccccc3n12,-2.81% (inactive),12.6 µM (active) and 2.51 µM (active),1.27% (inactive)
O=C(O)Cc1c[nH]c2ccc(O)cc12,21.9% (inactive),inactive,6.87% (inactive)
COc1ccc2c(c1)c(CC(=O)O)c(C)n2Cc1ccc(Cl)cc1,-18.2% (inactive),31.6 µM (active),-4.65% (inactive)
CCSC(=N)N,-24.3% (inactive),inactive,1.19% (inactive)
O=C(O)c1cc(=O)cc(C(=O)O)[nH]1,-11.2% (inactive),inactive,-5.4% (inactive)
N[C@@H](Cc1c[nH]c2ccccc12)C(=O)O,4% (inactive),–,-12.3% (inactive)
CN(C)S(=O)(=O)c1ccc2c(c1)/C(=C/c1cc3c([nH]1)CCCC3)C(=O)N2,–,0.316 µM (active),–
CC(=O)NNC(=O)N1Cc2ccccc2Oc2ccc(Cl)cc21,-8.52% (inactive),–,13.5% (inactive)
